# FBW7 activator: FBW7 E3 ligase activators, primary screen, biochemical, AlphaScreen, human; F-box/WD repeat-containing protein 7 (Homo sapiens), Q969H0; AlphaScreen FBW7–phospho-cyclin E peptide binding, activator screen; normalized activity (activation), % at 26.1 µM; actives 0.13% (n = 650,000); in the data active = normalized activity above about 1.9%;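 note: purified mutant Fbw7 with reduced substrate affinity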
# GPR151 ag: activators of human GPR151, primary screen, cell-based, PathHunter beta-arrestin, luminescence; actives 1% (n = 650,000); PathHunter beta-arrestin GPR151 cells; activation, % at 11.2 µM; in the data active = activation above about 4.9%;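 note: 0% = median of compound wells and 100% = cells with positive control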
# TEAD-YAP inh: TEAD-YAP interaction inhibition, primary screen, TEAD-YAP interaction inhibitor project, luminescence, HEK-TIYL cells | TEAD-Gal4/YAP UAS-luciferase luminescence | inhibition, % at 9.12 µM | actives 1.4% (n = 640,000) | AID 1259422, 2018; in the data active = inhibition above about 32%;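 note: 0% = median of test compound wells and 100% = reference inhibitor wells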
# MITF inh: MITF inhibitors, primary screen, biochemical, AlphaScreen, human; Microphthalmia-associated transcription factor (Homo sapiens), O75030; actives 0.91% (n = 650,000); AID 1259374, 2018; inhibition, % at 2.6 µM; AlphaScreen MITF homodimerization, bead proximity signal; in the data active = inhibition above about 50%;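 note: 0% = vehicle wells with protein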
# MITF confirm: MITF inhibitors, retest of hits, confirmation, biochemical, AlphaScreen, triplicate | shares compounds with MITF inh | AlphaScreen MITF homodimerization, biotin/His-MITF beads | inhibition, % at 2.6 µM | actives 16% (n = 4,700) | AID 1259372, 2018;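 active = inhibition above a cutoff derived from the DMSO control wells, cut at about 28% in these data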;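 note: 0% = MITF dimer wells with DMSO only; inhibitors lower the bead chemiluminescence by keeping MITF from dimerizing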
# AlphaScreen DR: AlphaScreen optical interference compounds, dose response, counter-screen, biochemical, HTS; AID 1259373, 2018; actives 6% (n = 480); IC50, µM; AlphaScreen optical interference counterscreen, cell-free; shares compounds with MITF inh; call rule not given here
# AS interf ctr: AlphaScreen optical interference compounds, counter-screen for MITF inhibitor project, biochemical, triplicate. shares compounds with MITF inh. LysRS AlphaScreen counterscreen, signal interference. inhibition, % at 2.6 µM. actives 7.6% (n = 4,700);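 active = inhibition above a cutoff derived from the DMSO control wells, cut at about 30% in these data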
# Starred values were filed as active, the others as inactive; nt = no result shown. Only some compounds are listed: those with a hit (about 3.5% of all), similar ones and a draw of the others.
SMILES,FBW7 activator,GPR151 ag,TEAD-YAP inh,MITF inh,MITF confirm,AS interf ctr,others
COc1ccc(-c2cn3cccnc3n2)cc1NC(=O)COc1ccc(Cl)cc1,1,-1,-29,19,nt,nt,
Fc1ccc(CN2CCN(CCCc3ccccc3)CC2)cc1,0,-1,-4,59*,5,0,
C/C=C/c1ccc(OCCn2cncn2)c(OC)c1,0,0,-5,55*,13,17,
O=C(NNc1ncnc(NNC(=O)c2ccncc2)c1[N+](=O)[O-])c1ccncc1,-1,-8,3,65*,66*,100*,
CCN(CC)CCCNCc1c(F)cccc1Cl,0,1,-3,57*,19,8,
CCN1CCN(CCOCCOc2ccc3ccccc3c2Cl)CC1,0,0,-4,51*,6,12,
COc1ccc(N2CCOCC2)cc1Nc1cc(Nc2ccccn2)c(C(F)(F)F)cn1,0,-1,-2,19,nt,nt,
OC(CNC1CCN(Cc2ccccc2)C1)COCc1ccccc1Cl (stereo unspecified),0,-1,6,55*,-9,0,
C/C(CC(=O)Nc1ccccc1)=N\NC(=O)CC#N,-1,2,-9,57*,61*,35*,
Ic1ccc(OCCN2CCNCC2)cc1,0,-1,6,63*,-18,-2,
CCOC(=O)CNC(=O)c1sc2nc(C)nc(N(CC)CC)c2c1C,0,0,12,17,nt,nt,
O=C(CSc1nc2cc(Cl)ccc2s1)Nc1cc(C(F)(F)F)cc(C(F)(F)F)c1,1,0,3,3,nt,nt,
c1csc(-c2cnc3sc(NCC4CCOCC4)nn23)c1,nt,1,nt,nt,nt,nt,
O=[N+]([O-])c1ccccc1OCCNC1CCCC1,0,-1,2,52*,-4,3,
CCN(CC)C(=S)SCc1c(C)c(C)c(Br)c(C)c1C,0,1,8,52*,3,7,
CCOC(=O)c1cc2c(=O)n3ccccc3nc2n(C)c1=NC(=O)c1ccc(F)cc1,0,0,4,10,nt,nt,
CCCCCCCCn1c(NN)nc2c1c(=O)[nH]c(=O)n2C,0,0,7,2,nt,nt,
COc1ccc(/C=C2\C=C(c3ccccc3)N(c3ccccc3)C2=O)cc1,0,1,-48,4,nt,nt,
COc1ccc(CN2CCN(C3CCCCC3)CC2)c(OC)c1OC,0,1,8,76*,-4,2,
COC(=O)NNC(=S)NC(=O)c1ccccc1OC,0,3,-3,-5,nt,nt,
COC(=O)C(=Cc1ccc(OC)c(C(=O)O)c1)C(=O)OC,0,0,-8,63*,-16,-8,
COc1ccc(C2=NN(c3ccc([N+](=O)[O-])cc3)C(=O)/C2=C\N(C)C)cc1,0,0,-7,-3,nt,nt,
COC(=O)c1cccc(C(=O)Oc2ccc(Br)cc2)n1,0,1,0,-1,nt,nt,
COc1cc(CN2CCN(C(=O)CC(C)C)CC2)cc(OC)c1,0,0,2,53*,11,10,
COc1cc(OC)cc(-n2nnnc2SCC(=O)NC(C)(C)C)c1,0,-1,-2,30,nt,nt,
CC(=O)NC1(c2ccccc2F)CCN(C(=O)CCC(=O)O)CC1,0,-1,3,77*,4,16,

# Source: PubChem
